Source: PubChem BioAssay (National Center for Advancing Translational Sciences (NCATS))
Pf Dd2 growth = inhibitors of Plasmodium falciparum Dd2 growth; P. falciparum Dd2 growth, SYBR Green, 72 h; 4.3% of 120,000 active; Potency, µM (top dose mostly 28.9 µM), most hits filed as inhibitors; AID 1347417; active means well fitted inhibition curve with a large enough effect; further: nearly all actives have a fitted effect of over 65% in size
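Readout: SYBR Green fluorescence, 485 nm excitation, 535 nm emission, after ~16 h lysis at 37C. Before that, Dd2-infected red cells (2.5% hematocrit) grew 72 h with compound, 29 uM top final concentration.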
Of the large screens only hits and unclear results are named; the others gave an inactive call. Many of the other results were omitted from the sample, so hits are more common in it than they were.

COCC(=O)Nc1ccc(-c2noc([C@@H]3CCCN3Cc3ccc(S(C)(=O)=O)cc3)n2)cn1	none
COCCc1nn2c(=O)cc(COC(=O)C(c3ccccc3)c3ccccc3)nc2s1	Pf Dd2 growth 1.3µM
Cc1cccnc1CN1C[C@@H](F)[C@@H](OCc2nc3ccc(F)cc3[nH]2)C1	none
COc1ccc2nc3n(c2c1)[C@@H](CNCc1ccc(C(=O)O)cc1)COC3	none
CC(C)C(=O)N[C@@H]1C[C@H](COc2ccc(S(C)(=O)=O)cc2)[C@@H](O)[C@H]1O	none
CC(=O)c1ccc(N2CCN(C(=O)CCCCn3c(=O)[nH]c4ccccc4c3=O)CC2)cc1	Pf Dd2 growth 5.6µM
COCCNC(=O)c1ccc(OC2CCN(C(C)CCSC)CC2)c(Cl)c1 (stereo not drawn)	Pf Dd2 growth 11µM
CC(C)N(C(=O)c1ccccc1-c1ccc(CS(C)(=O)=O)cn1)C(C)C	none
O=C(CN1C(=O)C2(SCC(=O)N2c2cccc(Cl)c2)c2ccccc21)NCc1ccccc1 (stereo not drawn)	Pf Dd2 growth 11µM
CN1[C@@H](CCC(=O)NCc2cccs2)CNC(=O)[C@H]2NCC[C@H]21	none
COc1cccc(Cn2nnc(C(=O)Nc3cc(C)ccc3C)c2N)c1	none
COc1ccc(CN(Cc2ccco2)c2cnc(S(C)(=O)=O)nc2C(=O)Nc2ccc(C)cc2C)cc1	none
COc1ccc(CN2Cc3[nH]cnc3C[C@H]2C(=O)N(C)Cc2ccccc2)c2ccccc12	Pf Dd2 growth 5.6µM
COc1ccc(-n2nc3c(N4CCCC(C(=O)NCc5ccccc5C)C4)nnc(C)c3c2C)cc1 (stereo not drawn)	none
COc1cc(=O)n2c(c1C(=O)Nc1cc(Cl)ccc1F)CCCC2	none
Cc1cnc(=O)[nH]c1SCC(=O)Nc1nc2ccccc2s1	none
Cc1ccc(-c2cc(O)c3c(c2)CNCCO3)cc1	none
COc1ccc(CNC(=O)[C@H]2O[C@H](CCN3CCCC3)CC[C@@H]2O)cc1	none
Cc1ccc(-n2nnnc2CNC(=O)c2ccccc2S(C)(=O)=O)cc1C	none
COc1cc(C2c3c(-c4ccccc4O)n[nH]c3C(=O)N2Cc2ccco2)ccc1OCC(C)C (stereo not drawn)	Pf Dd2 growth 2.2µM
Cc1ccc(C(=O)Nc2cccn3nc(C4CCC4)nc23)cc1C	none
COCC(=O)Nc1ccc([C@H]2OCC(=O)N(CC(C)C)[C@@H]2CO)cc1	none
O=C1Cc2c(-c3ccc4c(c3)OCO4)n[nH]c2CN1Cc1ccccc1	none
COc1ccc(NC(=O)CCSc2nc(-c3ccc(OC)cc3)cc(C(F)(F)F)n2)cc1	none
C[C@@H]1C(=O)O[C@H]2[C@H]1CC[C@@]1(C)Cc3sc(NC(=O)Nc4ccc(Oc5ccccc5)cc4)nc3[C@@H](C)[C@H]21	Pf Dd2 growth 11µM
O=C1NCCCCCN(S(=O)(=O)c2cccc(F)c2)[C@H]2CCCC[C@@H]12	none
CCN1CCN(CC(=O)NCc2cc(N3CCOCC3)ncn2)CC1	none
Cc1nc(CC2CCN(C(=O)c3ccsc3)CC2)n[nH]1	none
Cc1ncc(C(=O)N2CCC3(CC2)Nc2ccccc2NC3=O)c(=O)[nH]1	none
CC(=O)N1CCC2(C1)C(=O)N(CCc1ccccc1)c1ccccc12 (stereo not drawn)	none
CC(C)c1ccc(NC(=O)N2CCN(c3ccc(Cl)c(Cl)c3)CC2)cc1	none
COc1ccccc1OCC(=O)Nc1nc2c(s1)CC(C)CC2 (stereo not drawn)	none
CCCCN(CC)CCCNC(=O)Cn1ncc2c3ccccc3n(Cc3ccccc3F)c2c1=O	Pf Dd2 growth 4µM
CCOC(=O)C1(Cc2cccc(Cl)c2)CCCN(Cc2cnn(C)c2)C1 (stereo not drawn)	none
CC(C)c1ccc(CC(=O)N2CCCc3ncc(C(=O)Nc4ccccc4)cc32)cc1	none
CCN(Cc1ccc(C)o1)C(=O)C(C)n1ccnc1C(C)C (stereo not drawn)	none
O=C(N[C@H](c1ccccn1)C1CC(O)C1)c1cccc(Cn2cccn2)c1 (stereo partly drawn)	none
Cc1ccc(C)c(NC(=O)c2nnn(CC(=O)Nc3cccc(C)c3C)c2N)c1	none
COc1ccccc1N1CCN(C(=O)c2cc(S(=O)(=O)N3CCC(C)CC3)cn2C)CC1	Pf Dd2 growth 8.9µM
